Screens (PubChem)
GALR2 blocker – blocks the human galanin receptor 2. actives 0.39% (n = 140,000). inhibition, % at 4 µM. GALR2-expressing cells, antagonist mode. AID 828. O43603; in the data active = inhibition above about 27%;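 also: cells stimulated with galanin 1-16 at roughly its EC80; 0% = agonist challenge control and 100% = basal control without agonist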
GALR2 ag – agonists of human galanin receptor 2 (GALR2); O43603; GALR2-expressing cells, agonist activation read-out; activation, % (concentration not given with the values); actives 0.48% (n = 140,000); in the data active = activation above about 5%, passing the limit was not always enough;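 also: 0% = vehicle buffer wells and 100% = reference agonist at full effect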
S1P2 ag – activates the human S1P2 receptor; O95136; S1P2-expressing cell line, agonist reporter read-out; activation, % at 4.5 µM; actives 0.46% (n = 97,000); AID 729; in the data active = activation above about 16%;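 also: 0% = vehicle low control and 100% = maximal reference agonist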
Target sequence (O95136 whole entry, looked up): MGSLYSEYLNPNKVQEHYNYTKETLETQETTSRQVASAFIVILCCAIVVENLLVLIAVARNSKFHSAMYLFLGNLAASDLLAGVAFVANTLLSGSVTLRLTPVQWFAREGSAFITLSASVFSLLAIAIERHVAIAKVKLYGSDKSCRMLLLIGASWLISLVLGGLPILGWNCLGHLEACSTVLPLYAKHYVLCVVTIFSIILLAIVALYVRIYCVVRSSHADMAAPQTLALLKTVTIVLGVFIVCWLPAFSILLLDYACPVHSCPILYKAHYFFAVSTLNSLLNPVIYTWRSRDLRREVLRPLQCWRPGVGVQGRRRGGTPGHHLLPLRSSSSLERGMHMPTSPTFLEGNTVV
DAT uptake mod – modulates human dopamine transporter uptake under cocaine. Q01959. LLC-PK1 hDAT cells, [14C]-dopamine uptake with cocaine IC80; actives deviate in either direction. B-score at 10 µM. actives 1.3% (n = 110,000). AID 449768;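 active = Z score or B-score, a plate-position-corrected score, falls beyond the plate's 99.7% confidence bounds, in either direction; inactive = both scores lie inside the 99.7% bounds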;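 also: scored against the spread of the other compound wells on the same plate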
S1P2 blocker – S1P2 (human) receptor antagonism; O95136; cell-based S1P2 antagonist assay, inhibition at 5 uM; inhibition, % at 5 µM; actives 0.21% (n = 97,000); in the data active = inhibition above about 45%;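 also: CRE beta-lactamase reporter cells expressing human S1P2 stimulated with S1P; 0% = agonist at EC80 alone and 100% = agonist plus reference antagonist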
Starred values were filed as active, the others as inactive. The list is not random: actives were taken first. Their share in the collection is about 2.1%.

For O=C(Cc1ccccc1F)Nc1nc(-c2cccs2)cs1 the results were GALR2 blocker -0.3, GALR2 ag -1.7, S1P2 ag -7.6, DAT uptake mod 3.35* and S1P2 blocker -15.8.
C=CCOC(=O)c1c(C)nc2cc3c(cc2c1C)OCO3 was read as GALR2 blocker -19.7 and GALR2 ag -0.8.
`Cc1ccc(NC(=O)C(C)c2ccc([N+](=O)[O-])cc2)cc1Cl` (configuration not stated) gave GALR2 blocker -14.5 and GALR2 ag -0.7.
`COc1cccc(N2CCN(c3ncnc4c3cnn4-c3ccc(C)cc3C)CC2)c1` gave GALR2 blocker 1.9, GALR2 ag -4.1, S1P2 ag -10.8, DAT uptake mod 1.15 and S1P2 blocker 66.3*.
O=C(CSCc1cccc(Br)c1)N/N=C/c1ccc2c(c1)OCO2 was read as GALR2 blocker -9.4, GALR2 ag -1.4, S1P2 ag -1.7, DAT uptake mod -0.868 and S1P2 blocker 6.8.
`Cc1ccc(C(=O)N2CCN(c3ncnc4c3cnn4-c3ccccc3)CC2)cc1` gave GALR2 blocker 1.4, GALR2 ag 0.2, S1P2 ag -6.6, DAT uptake mod 0.31 and S1P2 blocker 4.0.
For CCOC(=O)c1c(/N=C/N(C)C)sc(/C=N/Nc2ccccc2)c1-c1ccc(Cl)cc1 the results were GALR2 blocker 6.3 and GALR2 ag -1.7.
`Cc1ccc(NC(=O)C(Nc2cccc(C)c2)c2ccccc2)cc1` (configuration not stated) gave GALR2 blocker 10.9 and GALR2 ag -1.3.
For O=C(CSc1ncn[nH]1)N1CCN(S(=O)(=O)c2ccccc2)CC1 the results were GALR2 blocker -12.1, GALR2 ag -2.0, S1P2 ag -4.3, DAT uptake mod 0.0281 and S1P2 blocker -6.9.
Oc1cccc(O)c1O was read as DAT uptake mod 0.152.
`COCCNC(=O)CN1CCN(C(c2ccccc2)c2ccccc2)CC1` gave GALR2 blocker 4.5, GALR2 ag -3.4, S1P2 ag 54.7*, DAT uptake mod -0.0917 and S1P2 blocker 9.4.
Screening COC(=O)C1=C(C)N=C2SC(C#N)=C(N)N2C1c1ccc(OCc2ccccc2)cc1 (configuration not stated) returned GALR2 blocker -2.5, GALR2 ag -0.6, S1P2 ag -2.6, DAT uptake mod -0.184 and S1P2 blocker -0.2.
`CC1=CC(C)(C)N(C(=O)CSc2nnc(C)s2)c2ccc(C)cc21` gave GALR2 blocker 1.9, GALR2 ag -0.7, S1P2 ag -1.6, DAT uptake mod -0.696 and S1P2 blocker -9.7.
`CCOC(=O)c1cnn(-c2ccccc2)c1-n1cccc1C(=O)C(=O)Nc1ccccc1` gave GALR2 blocker 9.8, GALR2 ag -0.6, S1P2 ag -5.5, DAT uptake mod 0.384 and S1P2 blocker 4.1.
`COc1cccc(N=Nc2c(N)[nH]n3c(=O)cc(-c4ccccc4)nc23)c1` gave GALR2 blocker -6.4, GALR2 ag -1.4, S1P2 ag 0.2, DAT uptake mod -0.0143 and S1P2 blocker 2.3.
Screening CC(C)n1c(SCc2ccc(Cl)cc2)nc2c1c(=O)[nH]c(=O)n2C returned GALR2 blocker 1.3, GALR2 ag 0.4, S1P2 ag -3.5, DAT uptake mod -3.05* and S1P2 blocker -12.0.
Screening O=C(NCCc1c[nH]c2ccccc12)c1ccc(S(=O)(=O)NCc2ccco2)cc1 returned GALR2 blocker 13.2, GALR2 ag -2.5, S1P2 ag -5.0, DAT uptake mod -7.67* and S1P2 blocker 3.1.
Screening COc1cc(/C=N/N2CCN(C3c4ccccc4-c4ccccc43)CC2)ccc1O returned GALR2 blocker -16.5, GALR2 ag -0.8, S1P2 ag -6.3, DAT uptake mod -1.76* and S1P2 blocker -2.0.
Screening CC(C)(C)C(=O)c1sc(Nc2ccccc2)nc1N returned GALR2 blocker -15.1, GALR2 ag -2.0, S1P2 ag -3.6, DAT uptake mod 1.32* and S1P2 blocker -3.9.
`O=C(CSCC(=O)N1CCCCC1)OCC(=O)c1c[nH]c2ccccc12` gave GALR2 blocker -1.7, GALR2 ag -2.3, S1P2 ag -0.2, DAT uptake mod -0.468 and S1P2 blocker 11.6.
`CCCCNc1cc(=O)n(C)c(=O)[nH]1` gave GALR2 blocker 11.9, GALR2 ag -1.1, S1P2 ag 37.6*, DAT uptake mod -0.201 and S1P2 blocker -3.7.
`COc1ccccc1C1CN(c2ccc(F)cc2F)N=C1c1cccs1` (configuration not stated) gave GALR2 blocker -12.6, GALR2 ag 37.1*, S1P2 ag 17.5*, DAT uptake mod -0.93 and S1P2 blocker -33.4.
`O=C(NC(=S)Nc1ccc(CN2CCOCC2)cc1)c1ccc([N+](=O)[O-])cc1` gave GALR2 blocker -11.6 and GALR2 ag 0.1.
For Cc1nc(SCC(=O)Nc2ccc3c(c2)OCCO3)c2oc3ccccc3c2n1 the results were GALR2 blocker -12.1, GALR2 ag -0.2, S1P2 ag 19.5*, DAT uptake mod 0.418 and S1P2 blocker -29.8.
`CC1CCc2nn(CC(=O)NCCC3=CCCCC3)cc2C1` (configuration not stated) gave GALR2 blocker 2.8, GALR2 ag -1.6 and DAT uptake mod 7.5*.
For O=C(Cn1c(=O)[nH]c2ccsc2c1=O)NC1CCCCC1 the results were GALR2 blocker 7.0, GALR2 ag -2.4, S1P2 ag -7.5, DAT uptake mod -2.71* and S1P2 blocker 8.1.
Cc1ccc(N2C(=O)C(c3c(C)[nH]n(-c4ccccc4)c3=O)(C(F)(F)F)C3=C2CC(C)(C)CC3=O)cc1 (configuration not stated) was read as GALR2 blocker -6.8, GALR2 ag 2.8, S1P2 ag -4.8, DAT uptake mod -5.07* and S1P2 blocker -1.1.
`CC(=O)Nc1cccc(-c2nnc(-c3ccccc3)o2)c1` gave GALR2 blocker -12.2, GALR2 ag -0.3, S1P2 ag -5.1, DAT uptake mod -8.4* and S1P2 blocker 3.3.
`CCn1c(CNc2ccc(Cl)cc2)nnc1SCc1ccccc1` gave GALR2 blocker -4.2, GALR2 ag -1.2, S1P2 ag -1.0, DAT uptake mod 1.77* and S1P2 blocker -16.3.
`O=C(c1nn(Cc2ccccc2)c(=O)c2ccccc12)N1CCN(C/C=C/c2ccccc2)CC1` gave GALR2 blocker -12.3, GALR2 ag -0.4, S1P2 ag -3.2, DAT uptake mod 4.05* and S1P2 blocker 8.2.
COc1ccc(CC(=O)Nc2cccc(-c3nnc(-c4ccc(C)cc4)o3)c2)cc1OC was read as GALR2 blocker 25.9, GALR2 ag -1.6 and DAT uptake mod 1.73.
`O=C(COc1ccc(Cl)cc1Br)NNC(=O)C(=O)N1CCCCC1` gave GALR2 blocker 3.2, GALR2 ag 21.1*, S1P2 ag -4.9, DAT uptake mod -0.776 and S1P2 blocker -11.7.
For COc1cc2c(cc1NC(=O)CC1SC(N3CCCC3)=NC1=O)oc1ccccc12 (configuration not stated) the results were GALR2 blocker -1.3, GALR2 ag 1.0, S1P2 ag -10.6, DAT uptake mod -8.27* and S1P2 blocker 13.6.
CC(C)Nc1ncnc2c1cnn2-c1ccccc1 was read as GALR2 blocker 8.7, GALR2 ag -1.5, S1P2 ag -3.0, DAT uptake mod 1.36 and S1P2 blocker 21.1.
